About 83,000 compounds went through this panel and 20% of them were active in at least one assay; those are over-represented in the sample as a whole.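 Plates (96-well) were seeded with cells, treated with compound at one concentration, and incubated for 48 hours before percent growth was determined.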 A number with no mark means an inactive call. Activity calls are given as the source filed them. Rule for the calls: active = growth percent below 10; inactive = the rest.
What was measured:
Assay in all cases: NCI-60 one-dose screen, 48 h (100 = growth as untreated, 0 = no growth, -100 = all killed)
SK-MEL-2 melanoma = conditions: 10 µM unless noted
EKVX NSCLC = conditions: 10 µM unless noted
SN12C renal = conditions: 10 µM unless noted
UO-31 renal = conditions: 10 µM unless noted
TK-10 renal = conditions: 10 µM unless noted
ACHN renal = conditions: 10 µM unless noted
CAKI-1 renal = conditions: 10 µM unless noted
A498 renal = conditions: 10 µM unless noted
CCRF-CEM leukemia = conditions: 10 µM unless noted
MOLT-4 leukemia = conditions: 10 µM unless noted
SR leukemia = conditions: 10 µM unless noted
RPMI-8226 leukemia = conditions: 10 µM unless noted
OVCAR-8 ovarian = conditions: 10 µM unless noted
OVCAR-5 ovarian = conditions: 10 µM unless noted
OVCAR-4 ovarian = conditions: 10 µM
IGROV1 ovarian = conditions: 10 µM unless noted
OVCAR-3 ovarian = conditions: 10 µM unless noted
HS 578T breast = conditions: 10 µM unless noted
NCI/ADR-RES ovarian = conditions: 10 µM unless noted
SK-OV-3 ovarian = conditions: 10 µM unless noted

| Compound | growth (SK-MEL-2 melanoma) | growth (EKVX NSCLC) | growth (SN12C renal) | growth (UO-31 renal) | growth (TK-10 renal) | growth (ACHN renal) | growth (CAKI-1 renal) | growth (A498 renal) | growth (CCRF-CEM leukemia) | growth (MOLT-4 leukemia) | growth (SR leukemia) | growth (RPMI-8226 leukemia) | growth (OVCAR-8 ovarian) | growth (OVCAR-5 ovarian) | growth (OVCAR-4 ovarian) [%] | growth (IGROV1 ovarian) | growth (OVCAR-3 ovarian) | growth (HS 578T breast) | growth (NCI/ADR-RES ovarian) | growth (SK-OV-3 ovarian) |
| --- | --- | --- | --- | --- | --- | --- | --- | --- | --- | --- | --- | --- | --- | --- | --- | --- | --- | --- | --- | --- |
| COc1ncc(-c2ccc3nccc(C#CCCCCC(=O)O)c3c2)cc1NS(=O)(=O)c1ccc(F)cc1F | 31.3% | 22% | 40.8% | 12.5% | 3.96% (active) | 32% | 14.1% | -34.5% (active) | 24.4% | 29% | 63.8% | 47.4% | 35.4% | 22.7% | 50.3 | -13% (active) | 19.8% | -10.2% (active) | 56% |  |
| C[n+]1cccc(NC(=O)c2ccc3ccc4ccc(C(=O)Nc5ccc[n+](C)c5)nc4c3n2)c1 | 56.9% | 68.1% | -14.8% (active) | 65.4% | 94.2% | 41.8% | 52.3% | 95.3% | 71.1% | 71.5% | 75% | 61.5% | 62.5% | 79.5% |  | 32.3% | 62.4% | 74.7% | 101% | 8.34% (active) |
| COc1ccc(-c2cc(-c3ccc(Cl)cc3)nc(NCCCCNc3ccnc4cc(Cl)ccc34)n2)cc1 | 78% | 77.3% | 77.1% | 35.5% | 107% | 91.8% | 64.3% | 3.15% (active) | 7.63% (active) | 3.22% (active) | 9.44% (active) | 23.8% | -23.3% (active) | 96.2% | 73.3 | 60.8% | 96% | 81.5% | 72.2% |  |
| O=C(Nc1ccc(CN2CCOCC2)c(C(F)(F)F)c1)c1nc2ccc3[nH]ncc3c2c2c1CCCC2 | 103% | 87.3% | 94.4% | 73% | 104% | 91.5% | 80.9% | 113% | 84.8% | 76.3% | 95.8% | 83.3% | 93.5% | 104% | 91 | 95.8% | 102% | 95.7% | 96.3% |  |
| CC(C)=CCC[C@](C)(O)[C@H]1CC[C@]2(C)[C@@H]1CC[C@@H]1[C@@]3(C)CC/C(=N/O)C(C)(C)[C@@H]3CC[C@]12C | -23.2% [100 µM] (active) | 2.6% [100 µM] (active) | -42.4% [100 µM] (active) | -17.7% [100 µM] (active) | -39.1% [100 µM] (active) | -72% [100 µM] (active) | -58.4% [100 µM] (active) | -15.7% [100 µM] (active) | 23.1% [100 µM] | 2.24% [100 µM] (active) | 12.5% [100 µM] | -2.67% [100 µM] (active) | -69.7% [100 µM] (active) | 2.17% [100 µM] (active) |  | -66.5% [100 µM] (active) | -42.3% [100 µM] (active) | -13% [100 µM] (active) | -10.9% [100 µM] (active) | 12.4% [100 µM] |
| CCOC(=O)c1nn(C2CCCCO2)c2ccc(NC(=O)CN3CCOCC3)cc12 (centres undefined) | 108% | 100% | 101% | 86.6% | 109% | 99.6% | 84.2% | 99.9% | 1.49% (active) | 96.1% | 112% | 109% | 99.6% | 102% | 102 | 102% | 107% | 99.3% | 104% |  |
| Cc1nc(Cl)cc(N(c2cc(Cl)nc(C)n2)c2ncc(C(=O)Nc3c(C)cccc3Cl)s2)n1 | 87.4% | 84.7% | 37.5% | 24.8% | 36.7% | 14.1% | 4% (active) | 35.6% | 53.7% | 40.6% | 86.9% | 50.8% | 63.1% | 38.5% |  | -22% (active) | 49.9% | -1.46% (active) | 59.3% | 39.8% |
| CC(C)c1ccc(/C=N/N=C(N)N)cc1 | 102% | 87.1% | 93.8% | 73.2% | 95.1% | 83.2% | 50.9% | 106% | 35.7% | 45.7% | 21.6% | 17.1% | 89.8% | 89.5% |  | 89.5% | 72.6% | 97.8% | 79.4% | 85.5% |
| c1ccc(-c2nc(N3CCCNCC3)c3nc(-c4ccccc4)oc3n2)cc1 | 102% | 62.8% | -22.5% (active) | 51.1% | -47.3% (active) | -53.5% (active) | 40.1% | 69.9% | 12.7% | 0.525% (active) | 0.248% (active) | -15.7% (active) | 59.5% | 87.9% | 76.3 | -56% (active) | -69.8% (active) | 83.6% | -11.8% (active) |  |
| CCN1c2ccccc2C(Cl)(c2ccc(N(C)C)cc2)c2ccccc21 | 81.5% | 69.1% | 46.1% | 57.6% | 62.8% | 72.7% | 62.9% | 135% | 17% | 65.6% | 22.6% | -28.8% (active) | 17.9% | 107% | 75.2 | -20.3% (active) | 23.2% | 102% | 85.8% |  |
| Cc1ccc(NCCN2CCCCC2)c2c(=O)c3ccccc3sc12 | 45.6% | 68.6% | 32% | -16.6% (active) | 42.6% | 15.9% | 38.6% | 28.3% | 30.2% | 11.4% | 15.3% | -17.1% (active) | 29.2% | 43.2% | 56.9 |  | 58.5% | -8.32% (active) | 42% |  |
| COC(=O)[C@]1(C)CC[C@]2(C)CC[C@]3(C)C(=CC(=O)[C@@H]4[C@@]5(C)CCC(=O)NC(C)(C)[C@@H]5CC[C@]43C)[C@@H]2C1 | -83.2% [100 µM] (active) | -45.1% [100 µM] (active) | -81.1% [100 µM] (active) | -93.3% [100 µM] (active) | -26.3% [100 µM] (active) | -39.8% [100 µM] (active) | -20% [100 µM] (active) | -91.4% [100 µM] (active) | -25.4% [100 µM] (active) | -20.7% [100 µM] (active) | 32.7% [100 µM] | -44.5% [100 µM] (active) | -39.8% [100 µM] (active) | -60.8% [100 µM] (active) |  | -55.5% [100 µM] (active) | -70.4% [100 µM] (active) | -30.4% [100 µM] (active) | -71.9% [100 µM] (active) | -16.8% [100 µM] (active) |
| C=C(C)[C@@H]1CC[C@]2(c3ncc(C)o3)CC[C@]3(C)[C@H](CC[C@@H]4[C@@](C)(CCC#N)[C@H](C(=C)C)CC[C@]43C)[C@@H]12 | -89.5% [100 µM] (active) | -79.1% [100 µM] (active) | -91.5% [100 µM] (active) | -94.4% [100 µM] (active) | -90.6% [100 µM] (active) | -97.8% [100 µM] (active) | -96.4% [100 µM] (active) | -93.4% [100 µM] (active) | -11.1% [100 µM] (active) | -35.4% [100 µM] (active) | 14.9% [100 µM] | -41% [100 µM] (active) | -78.1% [100 µM] (active) | -97.2% [100 µM] (active) |  | -87.6% [100 µM] (active) | -80.4% [100 µM] (active) | -28% [100 µM] (active) | -82.9% [100 µM] (active) | -88.4% [100 µM] (active) |
| O=C(Nc1ccc(Oc2ccc(F)cc2)c(Cl)c1)c1cnccn1 | 53.6% | 78% | 69.8% | 65% | 85.8% | 94.1% | 49.7% | 67.7% | 64.1% | 45.1% | 49.3% | 80.4% | 71.4% | 81.1% |  | 62.6% | 43.6% | 62.4% | 40.8% | 100% |
| CCCCNC(=O)NS(=O)(=O)Cc1ccccc1 | 119% | 122% | 113% | 82.8% | 118% | 106% | 100% | 110% | 93.1% | 97.5% | 108% | 95.8% | 100% | 108% |  | 97.3% | 109% | 107% | 112% | 107% |

Source: PubChem BioAssay (NCI)
